Counter-ions that a name gives are not always drawn. Unmarked numbers belong to inactive results.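 The calls were made as follows: active = log2 fold change beyond 2 SD from the library mean after excluding viability outliers; inactive = within 2 SD.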
Biological target: PARP1 L713F-nLuc biosensor (HCT116) (UniProt P09874)
Test: PARP1 L713F-nLuc/akaLuc ratio relative to DMSO control (biosensor stabilization) (fold change); higher = more PARP1 biosensor stabilization (target engagement / stabilizer), active = hit call of the paper
Conditions: stock concentration (mM; final µM = stock mM x 1): 10; 24 h

PARP1 L713F-nLuc biosensor (HCT116), sequence (P09874 whole entry L713F, looked up): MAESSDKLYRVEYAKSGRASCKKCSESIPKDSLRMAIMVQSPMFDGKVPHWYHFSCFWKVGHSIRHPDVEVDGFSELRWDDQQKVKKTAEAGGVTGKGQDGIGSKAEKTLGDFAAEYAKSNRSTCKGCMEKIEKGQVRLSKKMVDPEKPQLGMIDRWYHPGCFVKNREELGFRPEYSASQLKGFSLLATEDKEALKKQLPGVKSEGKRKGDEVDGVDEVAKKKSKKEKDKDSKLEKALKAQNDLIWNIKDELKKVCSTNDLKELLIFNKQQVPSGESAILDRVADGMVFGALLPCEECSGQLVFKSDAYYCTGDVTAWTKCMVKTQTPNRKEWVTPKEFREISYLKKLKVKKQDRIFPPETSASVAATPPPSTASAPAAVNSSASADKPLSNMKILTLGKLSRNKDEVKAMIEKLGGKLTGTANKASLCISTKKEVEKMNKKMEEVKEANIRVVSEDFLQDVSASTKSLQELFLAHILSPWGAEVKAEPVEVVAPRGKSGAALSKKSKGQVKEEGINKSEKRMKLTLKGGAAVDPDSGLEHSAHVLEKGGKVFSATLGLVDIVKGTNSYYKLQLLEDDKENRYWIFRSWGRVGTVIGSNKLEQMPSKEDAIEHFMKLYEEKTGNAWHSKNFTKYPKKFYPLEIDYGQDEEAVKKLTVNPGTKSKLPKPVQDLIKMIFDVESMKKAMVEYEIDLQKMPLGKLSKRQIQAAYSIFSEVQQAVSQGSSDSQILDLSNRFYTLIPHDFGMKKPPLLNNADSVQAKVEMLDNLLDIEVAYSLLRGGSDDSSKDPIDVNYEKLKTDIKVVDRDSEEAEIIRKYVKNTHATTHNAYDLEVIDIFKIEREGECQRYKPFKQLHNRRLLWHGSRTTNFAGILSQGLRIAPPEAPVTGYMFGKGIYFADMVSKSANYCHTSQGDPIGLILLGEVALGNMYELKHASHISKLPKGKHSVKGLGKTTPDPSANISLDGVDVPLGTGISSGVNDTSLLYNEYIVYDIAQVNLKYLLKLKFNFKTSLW

Structure (SMILES) | PARP1 L713F-nLuc/akaLuc ratio
NC(=O)c1cccc2cn(-c3ccc([C@@H]4CCCNC4)cc3)nc12 [Niraparib (MK-4827)] | 6.42 (active)
Nc1nc(Nc2ccc(S(N)(=O)=O)cc2)nn1C(=O)c1c(F)cccc1F | 0.483
O=c1[nH]c(=O)n([C@H]2C[C@H](O)[C@@H](CO)O2)cc1F [Floxuridine] | 0.549
O=C(O)CNC(=O)c1nc(Cl)c2ccccc2c1O | 0.618
CCS(=O)(=O)N1CCC([C@@H](C)n2c(C)c(C(=O)NCc3c(OC)cc(C)[nH]c3=O)c3ccccc32)CC1 (racemic) [CPI-169 (racemate)] | 1.12
CN1CCN(c2nc(C3=C(c4c[nH]c5ccccc45)C(=O)NC3=O)c3ccccc3n2)CC1 [Sotrastaurin] | 1.31
Nc1nc(=O)n(-c2cccc(-c3ccccc3)c2)cc1Cl [Bobcat339 (hydrochloride)] | 0.757
O=C(Nc1ccccc1-c1cn2c(CN3CC[C@@H](O)C3)csc2n1)c1ccc2ccccc2c1 | 0.641
Cc1ccc(NC(=O)c2ccc(CN3CCN(C)CC3)cc2)cc1Nc1nc(-c2cccnc2)cs1 [Masitinib (AB1010)] | 0.851
CO[C@H]1C[C@@H]2CC[C@@H](C)[C@@](O)(O2)C(=O)C(=O)N2CCCC[C@H]2C(=O)O[C@H]([C@H](C)C[C@@H]2CC[C@@H](OP(C)(C)=O)[C@H](OC)C2)CC(=O)[C@H](C)/C=C(\C)[C@@H](O)[C@@H](OC)C(=O)[C@H](C)C[C@H](C)/C=C/C=C/C=C/1C [Ridaforolimus (Deforolimus, MK-8669)] | 1.7
O=C1CN2Cc3c(ccc(Cl)c3Cl)N=C2N1 [Anagrelide HCl] | 0.856
NC(=O)c1cccc2cn(-c3ccc([C@@H]4CCCNC4)cc3)nc12 [Niraparib (tosylate)] | 7.76 (active)
CN(C)C(=O)c1ccc(S(=O)(=O)c2ccc(NC(=O)[C@@](C)(O)C(F)(F)F)c(Cl)c2)cc1 | 1.12
N[C@H]1C(O)O[C@H](CO)[C@@H](O)[C@@H]1O (stereo partly specified) [Glucosamine] | 1.02
Cc1cc(Nc2nc(CC3(C(=O)O)CCN(C(=O)c4cccc(Cl)c4Cl)CC3)ccc2F)n[nH]1 | 1.6
O=C(O)CNC(=O)c1c(O)cc(CCc2ccccc2)n2ncnc12 [Enarodustat] | 1.29
COc1nc(Nc2cc(S(C)(=O)=O)ccc2N[C@@H](c2cccc3c2OC(F)(F)O3)c2ncccc2Cl)nc(N2CCNCC2)n1 | 0.707
NC(=O)c1ncn(C2OC(CO)C(O)C2O)c1N (stereo unspecified) [AICAR (phosphate)] | 1.04
O=C1NC(=O)[C@@H](c2cn3c4c(cccc24)CCC3)[C@@H]1c1c[nH]c2ccccc12 [Tivantinib (ARQ 197)] | 0.773
C[C@@H](NC(=O)c1ncnc(N)c1Cl)c1ncc(C(=O)Nc2cc(C(F)(F)F)c(Cl)cn2)s1 | 0.886
Nc1cccc(Nc2ncc(-c3ccc(Cl)cc3)o2)c1 | 0.952
NC(=O)C1CCCc2c1[nH]c1ccc(Cl)cc21 (stereo unspecified) [Selisistat] | 0.963
Cc1cnc(-c2ccccc2C(C)C)nc1NCc1ccc(-n2ccnn2)cc1 | 0.718
Cc1ncccc1-c1cnc(NCc2c(F)ccc3c2CCO3)n2cnnc12 | 1.39
CN1CCN(c2cccc(Nc3nc4c(-c5ccc(S(C)(=O)=O)cc5)cccn4n3)c2)CC1 | 0.968
COc1ccc2c(=O)c(-c3ccccc3)coc2c1 [7-Methoxyisoflavone] | 0.63
